From PubChem BioAssay
Sampled rows, rich in hits. Any-hit rate of the full collection: about 7.9%.
HT1080 IDH1KD tx: toxicity to HT-1080 IDH1 knockdown cells (counter line). Potency, µM (doses to about 46.1 µM), without a hit: at the highest dose activity, negative = toxicity, actives largely listed as cytotoxic. 360,000 compounds, 2% hits. AID 686971. HT-1080 IDH1 knockdown viability, ATP luminescence, 48 h;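 further: 0% = DMSO wells and -100% = cell-free medium wells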
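Knockdown cells (IDH1KD HT-1080) received compounds 2 h after plating at 750 cells/well and were kept 48 h at 37 °C in 5% FBS RPMI. A CellTiter-Glo luminescence read gave % activity for curve fitting.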
SW480 rerep: inducers of DNA re-replication in SW480 colon cancer cells; 340,000 compounds, 1.8% hits; Potency, µM (doses to about 46.1 µM), without a hit: at the top dose re-replication activation, actives largely listed as activators; SW480 DNA re-replication, Hoechst DNA content imaging, 48 h; further: % of control where 0% means no effect; nearly all actives have a fitted effect of over 55% in size
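Cells (250 per well) received 23 nL compound or DMSO by pin tool and were kept 48 hr at 37 C, 5% CO2. Nuclei were then stained with Hoechst for 40 min and scanned for DNA content.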
MCF10A rerep: DNA re-replication induction in MCF 10a cells. MCF 10A DNA re-replication, Hoechst nuclear intensity, 48 h. Potency, µM (top dose mostly 46.1 µM), without a hit: top-dose activity, positive = re-replication, hits mostly activators. 350,000 compounds, 2.9% hits; further: % of control where 0% means no effect; nearly all actives have a fitted effect of over 50% in size
KB-V1 MDR tox: kills drug-selected multidrug resistant KB-V1 cells; KB-V1 MDR cells viability, CellTiter-Glo, 72 h; Potency, µM (highest dose often 46.1 µM), actives largely listed as cytotoxic; 400,000 compounds, 3.4% hits; further: on the % scale 0 is the no-effect control and ±100 the full control effect; nearly all actives have a fitted effect of over 60% in size
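qHTS viability screen in drug-selected KB-V1 MDR cells: 72 h compound treatment at 37 degrees C, ATP luminescence end point.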
HT1080NT lethal: kills 2HG-producing HT-1080-NT fibrosarcoma cells; 360,000 compounds, 1.6% hits; Potency, µM (highest dose often 46.1 µM), without a hit: top-dose activity, negative = less viability, most hits filed as cytotoxic; HT-1080-NT fibrosarcoma viability, CellTiter-Glo ATP luminescence, 48 h;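 further: NT is the 2HG producing partner of a matched IDH1 knockdown line; 0% = DMSO-treated cells and -100% = media-only wells without cells; nearly all actives have a fitted effect of over 55% in size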
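HT-1080-NT fibrosarcoma cells (2HG-overproducing), 750 cells/well in RPMI with 5% FBS, dosed after 2 h and incubated 48 h at 37C. CellTiter-Glo luminescence normalized to DMSO and no-cell wells; concentration-response curves fitted and classed.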
KB-3-1 tox: KB-3-1 parental cell cytotoxicity; KB-3-1 viability, CellTiter-Glo ATP luminescence, 72 h; Potency, µM (doses to about 46.1 µM), actives largely listed as cytotoxic; 400,000 compounds, 1.4% hits; further: on the % scale 0 is the no-effect control and ±100 the full control effect; nearly all actives have a fitted effect of over 60% in size
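Cells are dispensed, compounds pinned in, plates held at 37 °C for 72 h, then CellTiter-Glo is added and luminescence read after 10 minutes. Cell line: parental KB-3-1 in phenol-red-free DMEM, 10% FBS.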
An asterisk follows results filed as active; i = inactive; ? = inconclusive; nt = not tested or not shown; [ ] = dose if it differs, or a comment. The call rests on the fitted dose curve; in most records, active means well fitted curve in the direction sought with a large enough effect; inconclusive means small, poorly fitted or top-dose-only effect, or another doubt; inactive means no such curve, though single readings can be large; an effect the other way counts as inactive or inconclusive. Potency means the concentration at half of the fitted maximal effect.

SMILES	HT1080 IDH1KD tx	SW480 rerep	MCF10A rerep	KB-V1 MDR tox	HT1080NT lethal	KB-3-1 tox
Cn1c(SCC(=O)NCc2ccco2)nnc1C1CCCC1	11.6%	1.1%	-0.2%	i	24.8%	i
CCC(CN(C)C)Oc1cc(NCc2ccccc2)c2ncn(C(C)C)c2c1 (stereo not given)	-12.6%	18.4µM*	?	i	-12.5%	i
O=c1[nH][nH]c(-c2ccccc2O)c1C(C[N+](=O)[O-])c1ccc(Br)cc1 (stereo not given)	-11.1%	?	?	i	-5.5%	i
O=C(/C=C/c1cn(-c2ccccc2)nc1-c1cccnc1)N1CCCC1	-13.5%	-1.8%	-1.2%	i	3.9%	i
COc1ccc(C(=O)N/N=C(\Cc2ncc[nH]2)c2ccccc2)cc1	?	9.2µM*	?	?	?	i
CCCOC(=O)/C(=C\C=C\c1ccco1)NC(=O)c1ccccc1	-17.2%	52.9%	?	i	-3.2%	i
O=C(NCc1ccc(F)cc1)c1ccc(CS(=O)(=O)c2ccc(Br)cc2)o1	-20.6%	-12.1%	?	13µM*	-6.0%	i
Cc1cc(-c2ccccc2)n(-c2cc(N/N=C/c3ccccc3O)ncn2)n1	1.03µM*	?	2.06µM*	0.82µM*	?	?
Cc1ccc(S(=O)(=O)Oc2ccc(/C=C(/NC(=O)c3ccccc3)C(=O)O)cc2)cc1	-0.6%	4.2%	-6.0%	i	-0.9%	i
O=[N+]([O-])c1ccc(Oc2cccc(Br)c2)c2ccncc12	?	?	?	?	20.6µM*	?
CC1(C)SC2c3ccccc3C(=O)N2C1C(=O)O (stereo not given)	8.0%	-2.1%	2.1%	i	7.8%	i
Cn1nnnc1SCc1ccc(Cl)cc1	-3.7%	-5.5%	-2.0%	i	-4.5%	i
CCCCNC(=S)N1CCN(C(c2ccccc2)c2ccccc2)CC1	-14.3%	4.2%	?	?	?	i
COc1cccc(NC(=O)C(Sc2nnc3ccccn23)c2ccccc2)c1 (stereo not given)	1.5%	-2.7%	?	20.6µM*	3.4%	i
CCc1ccc(NC(=O)Nc2cnccn2)cc1	-5.1%	11.6%	-10.5%	i	-0.9%	i
COc1cc2ccccc2cc1C(=O)N(CCN(C)C)c1nc2ccc(C)cc2s1	16.4µM*	?	?	?	23.1µM*	i
Cc1ccc(S(=O)(=O)N(C)CC(=O)N2CCOCC2)cc1	-3.4%	0.1%	0.8%	i	-1.2%	i
COCCn1c(=O)[nH]c2cc(C(=O)N3CCN(Cc4ccc5c(c4)OCO5)CC3)ccc2c1=O	0.7%	4.6%	9.8%	i	4.8%	i
O=C(O)CSc1ncccn1	17.2%	-5.7%	2.8%	?	16.0%	i
CCCN1C/C(=C/c2cccc([N+](=O)[O-])c2)C(=O)/C(=C/c2cccc([N+](=O)[O-])c2)C1	23.1µM*	1.64µM*	0.92µM*	?	-4.5%	?
CC1CCCCN1S(=O)(=O)c1ccc(C(=O)Nc2nnc(-c3ccncc3)o2)cc1 (stereo not given)	?	0.4%	?	?	?	?
COCCCn1c(C(=O)NCCC2=CCCCC2)cc2c(=O)n3cccc(C)c3nc21	15.4%	-4.6%	13.8%	i	4.1%	i
O=C(CSc1nnc(-c2cccnc2)n1Cc1ccco1)c1ccc2ccccc2c1	15.0%	-3.1%	3.8%	14.6µM*	20.6%	i
Cc1nn(C)c(C)c1CNC(=O)c1nn2c(c1Cl)NC(c1cccs1)CC2C(F)(F)F (stereo not given)	?	-3.4%	-3.1%	9.2µM*	?	?
CN(CC(=O)NCc1cccnc1)S(=O)(=O)c1ccc(F)cc1	18.4%	-5.7%	0.6%	i	8.9%	i
SMILES	HT1080 IDH1KD tx	SW480 rerep	MCF10A rerep	KB-V1 MDR tox	HT1080NT lethal	KB-3-1 tox
O=[N+]([O-])c1ccc(/C=C/c2ccnc3ccccc23)cc1	nt	nt	nt	i	nt	?
Cc1ccc(-c2csc(NC(=O)/C=C/c3cccs3)n2)cc1C	-18.7%	9.5%	?	9.2µM*	-7.5%	?
Cc1c(NC(=S)NC(=O)C2CCCCC2)c(=O)n(-c2ccccc2)n1C	22.0%	-3.5%	-5.3%	?	8.3%	i
COc1ccc(S(=O)(=O)N2CCN(C(=O)c3c(C)nn(-c4ccccc4)c3Cl)CC2)cc1	-6.7%	19.6%	?	?	-5.4%	i
CC(=O)c1ccc(NC2=C(N3CCOCC3)C(=O)c3ccccc3C2=O)cc1	?	2.5%	0.0%	25.9µM*	?	i
CCCCCCc1cc2cc(C(=O)OCC)c(=O)oc2cc1O	-10.8%	1.3µM*	?	i	2.4%	i
Cc1cc(-n2cnc3c(=O)[nH]cnc32)ccc1N	13.4%	0.3%	2.7%	i	6.8%	i
Cc1cc(C(=O)NCCN2CCN(c3cccc(Cl)c3)CC2)n(-c2ccccc2)n1	16.4µM*	8.2µM*	25.9µM*	i	8.2µM*	14.6µM*
N#Cc1c(SC(C(=O)O)c2ccccc2)nc2c(c1-c1cccs1)CCCC2 (stereo not given)	-1.4%	8.1%	-12.1%	i	-18.2%	i
COC(=O)c1c(CCl)noc1C(=O)NCC1CCCO1 (stereo not given)	23.1µM*	8.4%	-19.2%	i	-17.9%	i
C[C@]12c3[nH]c4cc(-c5ccco5)ccc4c3CCN1C(=O)[C@@H](CC(=O)NCCN1CCOCC1)C[C@@H]2C(=O)N1CCOCC1	4.5%	?	3.7%	?	0.3%	i
COc1ccc(Cc2c(-c3ccco3)nc3c(C)cc(Br)cn23)c(C)c1	6.51µM*	nt	nt	i	?	?
COc1cc(OC)c(C(=O)OCC(=O)NC23CC4CC(CC(C4)C2)C3)cc1OC	0.0%	-5.3%	17.3%	8.2µM*	-1.3%	i
O=[N+]([O-])c1ccc(OCc2cnc(Cl)s2)c([N+](=O)[O-])c1	-11.1%	-103.3%	?	1.16µM*	-3.4%	6.51µM*
CCN1CCC(N(Cc2ccc3c(c2)OCO3)C(=O)Nc2cc(Cl)ccc2C(=O)OC)CC1	nt	nt	nt	?	nt	16.4µM*
Cc1ccc(-n2cnc3c(=O)[nH]cnc32)cc1	10.9%	-1.2%	-26.1%	9.2µM*	0.5%	?
NC(=O)c1ccc(NC(=O)COC(=O)/C=C/c2cn(-c3ccccc3)nc2-c2cccnc2)cc1	-26.0%	5.17µM*	-2.6%	i	-19.9%	i
